Bioassay records as filed in PubChem.
Beta cell apopt: blocks beta cell apoptosis | INS-1E cytokine-induced death, ATP luminescence, 48 h; percent of positive-control rescue, neutral wells zero | protection from apoptosis, % (no concentration beside the values) | 0.8% of 300,000 active | AID 435005;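 active = Every replicate reaches about 75%, or at least half do and their mean reaches it too, limit read from the data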;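 note: higher means more ATP so stronger rescue from cytokine killing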
NR3A LBD binder: NR3A (human) ligand-binding domain modulation | NR3A LBD differential scanning fluorimetry, Tm shift; 0% = protein alone, 100% = glycine-bound protein | Tm shift relative to glycine control, % at 25 µM | 2.5% of 340,000 active;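 active = melting temperature shift of at least 10% of the positive control shift, at one fixed dose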
CSC inhib: blocks cancer stem cells; AID 2717; cancer stem cell-like cells viability, luminescence; inhibition, % at 7.5 µM; 1.1% of 300,000 active; in the data active = inhibition above about 75%; tested in HMLE shEcad cells
Mdm2-MdmX inh: inhibitors of human Mdm2/MdmX interaction; O15151+Q00987; SaOS-2 split-luciferase Mdm2/MdmX complementation, luminescence; inhibition, % at 8 µM; 3% of 330,000 active;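 active = inhibition of at least 50% at 8 µM in the primary screen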
Target sequence (O15151 whole entry, looked up): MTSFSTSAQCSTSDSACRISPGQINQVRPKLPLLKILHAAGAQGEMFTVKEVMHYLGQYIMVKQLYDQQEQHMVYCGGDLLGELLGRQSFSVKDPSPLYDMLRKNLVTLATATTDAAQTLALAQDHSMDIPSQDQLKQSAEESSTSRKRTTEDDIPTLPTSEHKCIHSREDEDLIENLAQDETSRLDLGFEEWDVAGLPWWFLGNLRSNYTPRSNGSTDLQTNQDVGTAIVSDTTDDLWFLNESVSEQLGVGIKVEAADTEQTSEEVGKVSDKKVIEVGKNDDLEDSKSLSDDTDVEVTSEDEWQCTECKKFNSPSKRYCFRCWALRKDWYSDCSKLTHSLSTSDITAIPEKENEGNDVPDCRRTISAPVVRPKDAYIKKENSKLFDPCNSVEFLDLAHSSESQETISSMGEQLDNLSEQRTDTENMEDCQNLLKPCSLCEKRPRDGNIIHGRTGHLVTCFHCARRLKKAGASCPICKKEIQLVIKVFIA
Target sequence (Q00987 whole entry, looked up): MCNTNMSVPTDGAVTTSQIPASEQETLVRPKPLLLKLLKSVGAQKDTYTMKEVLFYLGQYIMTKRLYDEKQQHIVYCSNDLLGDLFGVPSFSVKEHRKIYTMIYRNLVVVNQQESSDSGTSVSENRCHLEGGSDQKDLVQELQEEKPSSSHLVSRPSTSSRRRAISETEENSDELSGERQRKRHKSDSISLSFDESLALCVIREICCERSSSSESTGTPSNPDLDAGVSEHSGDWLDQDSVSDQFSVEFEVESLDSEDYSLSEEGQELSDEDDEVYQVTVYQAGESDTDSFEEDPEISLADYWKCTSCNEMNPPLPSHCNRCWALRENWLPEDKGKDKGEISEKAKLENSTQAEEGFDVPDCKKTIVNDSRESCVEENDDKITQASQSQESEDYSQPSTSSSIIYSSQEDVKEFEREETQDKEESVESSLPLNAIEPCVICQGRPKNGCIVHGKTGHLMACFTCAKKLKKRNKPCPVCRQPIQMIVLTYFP
MPTP block: blocks calcium-induced mitochondrial swelling; isolated mouse mitochondria, Ca2+ swelling absorbance, 30 min; inhibition, % at 10 µM; 1.4% of 360,000 active; AID 602449;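 active = inhibition of 50% or more, scaled per plate between neutral and stimulator controls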
SKKanGAS inh: blocks kanamycin growth of S. pyogenes SKKanGAS strain; BacTiter-Glo, 6 h; inhibition, % at 7.5 µM; 1.3% of 300,000 active; AID 1662;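 active = mean replicate score, as percent of positive control median, at least 50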;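 note: strain carries kanamycin resistance gene driven by streptokinase promoter and grows in 40 µg/ml kanamycin; loss of luminescence reflects streptokinase promoter inhibition or plain growth inhibition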
Hits are given with their value. Only some compounds are listed: those with a hit (about 6.9% of all), similar ones and a draw of the others.

`COc1cccc(C(=O)C(C#N)=C(SC)SC)c1` gave Beta cell apopt inactive, NR3A LBD binder inactive, CSC inhib 83, Mdm2-MdmX inh inactive, MPTP block inactive and SKKanGAS inh inactive.
`COc1ccc(C(=O)/C=C/c2cn(CC(O)CN3CCOCC3)c3ccccc23)cc1` (centres undefined) gave Beta cell apopt inactive, NR3A LBD binder inactive, CSC inhib inactive and MPTP block inactive.
Screening C[C@@H](NC(=O)c1nc[nH]c1C(=O)N[C@@H](Cc1ccccc1)C(=O)OC(C)(C)C)c1ccccc1 returned Beta cell apopt inactive, NR3A LBD binder inactive, CSC inhib inactive, Mdm2-MdmX inh inactive, MPTP block inactive and SKKanGAS inh 84.
For Cc1cc(NCCCO)n2nc(-c3cccs3)cc2n1 the results were Beta cell apopt inactive, NR3A LBD binder inactive, CSC inhib inactive, Mdm2-MdmX inh inactive, MPTP block inactive and SKKanGAS inh inactive.
`COc1cc(N=Nc2ccc3ccccc3c2)ccc1O` gave Beta cell apopt inactive, NR3A LBD binder inactive, CSC inhib 93, Mdm2-MdmX inh inactive, MPTP block inactive and SKKanGAS inh inactive.
`CC[C@@]1(C(=O)OC)N[C@H](CN(C)C(C)=O)[C@@H]2C(=O)N(Cc3ccccc3)C(=O)[C@@H]21` gave NR3A LBD binder inactive, Mdm2-MdmX inh inactive and MPTP block inactive.
Nn1c(SCC(=O)NC2CCS(=O)(=O)C2)nnc1-c1ccco1 (centres undefined) was read as Beta cell apopt inactive, NR3A LBD binder inactive, CSC inhib inactive, Mdm2-MdmX inh inactive and MPTP block inactive.
For COCCN(C(=O)CCc1nnc(Cc2c[nH]c3ccccc23)o1)C(C)C the results were NR3A LBD binder inactive, CSC inhib inactive, Mdm2-MdmX inh inactive, MPTP block inactive and SKKanGAS inh inactive.
Cc1cc(C)c(NC(=O)CN(C)C(=O)C2CC(=O)N(c3cccc4ccccc34)C2)c(C)c1 (centres undefined) was read as NR3A LBD binder inactive, Mdm2-MdmX inh inactive and MPTP block inactive.
Screening COc1ccccc1NC(=O)Nc1nc(CC(=O)Nc2ccc(N(C)C)cc2)cs1 returned NR3A LBD binder 24.4, CSC inhib inactive, Mdm2-MdmX inh inactive, MPTP block inactive and SKKanGAS inh inactive.
CC(=Nc1ccccc1)C1=C(O)C(Cc2ccc(O)cc2)NC1=O (centres undefined) was read as NR3A LBD binder inactive and MPTP block inactive.
CCCCC1(COC(=O)CCC(=O)O)C(=O)N(c2ccccc2)N(c2ccccc2)C1=O was read as Beta cell apopt inactive, NR3A LBD binder inactive, CSC inhib inactive, Mdm2-MdmX inh inactive and MPTP block inactive.
For Cn1nc(C(=O)Nc2ccc(-n3cnnn3)cc2)c2ccccc2c1=O the results were Beta cell apopt inactive, NR3A LBD binder inactive, CSC inhib inactive, Mdm2-MdmX inh inactive and MPTP block inactive.
CCN1CCN(c2ncnc3c2cnn3-c2ccccc2)CC1 was read as Beta cell apopt inactive, NR3A LBD binder inactive, CSC inhib inactive, Mdm2-MdmX inh inactive, MPTP block inactive and SKKanGAS inh inactive.
`Cc1cccc(C2=NN(c3ccccc3)[C@H](CO)[C@H]2c2ccc(Cl)cc2)c1` gave NR3A LBD binder 23, Mdm2-MdmX inh inactive and MPTP block inactive.
Screening COc1cccc(/C=C(/C(=O)OCC(=O)NC2CCCC(C)C2C)c2ccccc2)c1 (centres undefined) returned Beta cell apopt inactive, NR3A LBD binder inactive, CSC inhib inactive, MPTP block inactive and SKKanGAS inh 65.4.
Screening COC(=O)c1c(NC(=O)Cc2cccs2)sc2c1CCC(C)C2 (centres undefined) returned Beta cell apopt inactive, NR3A LBD binder inactive, CSC inhib 80, Mdm2-MdmX inh inactive, MPTP block inactive and SKKanGAS inh inactive.
Screening O=C(CC1C(=O)NCCN1Cc1cccc(C(F)(F)F)c1)NCCc1cnccn1 (centres undefined) returned Beta cell apopt inactive, NR3A LBD binder inactive, CSC inhib inactive, Mdm2-MdmX inh inactive, MPTP block inactive and SKKanGAS inh inactive.
For COc1ccc2oc(C(=O)OCC(=O)NC3(C#N)CCCC3)c(C)c2c1 the results were Beta cell apopt inactive, NR3A LBD binder inactive, Mdm2-MdmX inh inactive, MPTP block inactive and SKKanGAS inh 53.2.
`COc1cc(/C=C2/SC(=O)N(CC(=O)N3CCCC3)C2=O)ccc1Oc1ccc([N+](=O)[O-])cn1` gave Beta cell apopt inactive, NR3A LBD binder 13.0, CSC inhib inactive, Mdm2-MdmX inh inactive, MPTP block inactive and SKKanGAS inh inactive.
Screening N#C/C(=C\c1ccc(OCc2ccccc2)cc1)C(=O)Nc1ccc(C(=O)O)cc1 returned Beta cell apopt inactive, NR3A LBD binder inactive, CSC inhib inactive, Mdm2-MdmX inh inactive and SKKanGAS inh inactive.
Screening COc1cc2cc(Oc3ccc4ccc(=O)oc4c3)c(=O)oc2cc1O returned Beta cell apopt inactive, NR3A LBD binder inactive, CSC inhib inactive, Mdm2-MdmX inh inactive, MPTP block inactive and SKKanGAS inh 58.8.
For CCCCCCn1c(=O)c(-c2ccccc2)c(O)c2ccccc21 the results were Beta cell apopt inactive, NR3A LBD binder 12, CSC inhib inactive, Mdm2-MdmX inh inactive, MPTP block inactive and SKKanGAS inh inactive.
Screening Cc1ccc(SCCSc2nc(C)cc(=O)[nH]2)cc1 returned NR3A LBD binder inactive, Mdm2-MdmX inh inactive, MPTP block inactive and SKKanGAS inh inactive.
CCCn1c(=O)c2[nH]c(-c3ccc(S(=O)(=O)O)cc3)nc2n(CCC)c1=O was read as Beta cell apopt inactive, NR3A LBD binder inactive, CSC inhib inactive, Mdm2-MdmX inh inactive and MPTP block inactive.
`CCOC(=O)c1c(NC(=O)CSc2ncnc3[nH]ncc23)sc2c1CCC(C)C2` (centres undefined) gave Beta cell apopt inactive, NR3A LBD binder inactive, CSC inhib inactive, Mdm2-MdmX inh inactive, MPTP block inactive and SKKanGAS inh inactive.
`COc1ccc(CN(C(=O)c2cc(=O)c3cc(C)cc(C)c3o2)C2CCS(=O)(=O)C2)cc1` (centres undefined) gave Beta cell apopt inactive, NR3A LBD binder inactive, CSC inhib inactive, Mdm2-MdmX inh inactive, MPTP block inactive and SKKanGAS inh inactive.
`Nc1nc(-c2ccc(Cl)cc2)c(N=Nc2ccc(S(=O)(=O)N3CCOCC3)cc2)s1` gave Beta cell apopt inactive, NR3A LBD binder 17, CSC inhib inactive, Mdm2-MdmX inh inactive, MPTP block inactive and SKKanGAS inh inactive.
For O=c1cc(-c2ccccc2)[nH]n1-c1nc2ccccc2s1 the results were Beta cell apopt inactive, NR3A LBD binder inactive, CSC inhib 98.0, Mdm2-MdmX inh inactive, MPTP block inactive and SKKanGAS inh 81.6.
For Cc1ccc(-c2cc(-c3ccccc3Cl)[nH]n2)c(O)c1 the results were Beta cell apopt inactive, NR3A LBD binder 12, CSC inhib 112, Mdm2-MdmX inh inactive, MPTP block inactive and SKKanGAS inh 110.
O=C(Nc1ccc(Cl)c(Cl)c1)OCCNC(=O)c1cccc(Cl)c1 was read as Beta cell apopt inactive, NR3A LBD binder 13.4, CSC inhib inactive, Mdm2-MdmX inh inactive, MPTP block inactive and SKKanGAS inh inactive.
`COc1cc(NC(=O)c2ccccc2)c(OC)cc1Cl` gave Beta cell apopt inactive, NR3A LBD binder inactive, CSC inhib inactive, Mdm2-MdmX inh inactive, MPTP block inactive and SKKanGAS inh inactive.
CCCCCCSc1ccc([C@@H]2[C@H]3C(=O)N(C)C(=O)[C@H]3[C@]3(C(=O)OC)CCCCN23)cc1 was read as Beta cell apopt inactive, NR3A LBD binder inactive, CSC inhib inactive, Mdm2-MdmX inh inactive, MPTP block inactive and SKKanGAS inh inactive.
